CYP2C9 inh: blockers of cytochrome P450 2C9 activity – biochemical, luminescence, ADME assay, primary screen. CYP2C9 Supersomes, luciferin-H conversion. inhibition, % at 5 µM. actives 20% (n = 96,000). AID 777, 2007;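 active means blocking of liver enzyme CYP2C9 beyond about 50% at 5 µM, limit read from the data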
CYP2C19 activ: human CYP2C19 activators, primary screen, biochemical, luminescence; Cytochrome P450 2C19 (Homo sapiens), P33261; recombinant CYP2C19, luciferin-H EGE luminescence; hits give high values; 0 = fully inhibited enzyme, 1 = untreated enzyme; activation factor at 5 µM; 96,000 tested, under 10 active; AID 1025, 2008;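 active means activation factor of at least 2 at 5 µM in the primary screen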;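 further: 0 = wells with 2.5 mM tranylcypromine and 1 = vehicle-only wells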
CYP2C9 activ: human CYP2C9 activators, primary screen, biochemical, luminescence; Cytochrome P450 2C9 (Homo sapiens), P11712; recombinant CYP2C9, luciferin-H conversion; hits give high values; factor 1 = untreated enzyme, 0 = blocked; activation factor at 5 µM; actives 1.4% (n = 96,000); AID 1024, 2008;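 active means activation factor of 2 or more for CYP2C9 at a 5 µM dose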;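 further: 0 = sulfaphenazole-blocked wells and 1 = vehicle-only wells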
Cav3 T inh: Cav3.2 calcium influx blockers – cell-based, Fluo-4 calcium fluorescence, FDSS, MLSMR library, primary screen. Voltage-dependent T-type calcium channel subunit alpha-1H (Homo sapiens), O95180. Cav3.2-expressing cells; hits give low values. B-score at 10 µM. actives 4% (n = 100,000). AID 449739, 2010;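 active means single-dose well whose peak fluorescence ratio is a statistical outlier from its plate by either plate-standardised score or position-corrected B-score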
PTK2B oligo ant: antagonists of Pyk2 self-association, primary screen, Q293 cells, FERM NanoBiT luminescence, HTS; actives 0.83% (n = 99,000); z-score (the deposit names both 25 µM and 10 µM); hits give low values; AID 1347419, 2020;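 active means Z-score of -3 or lower, scaled per plate to the spread of control and sample wells; inactive means z-score above -3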;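 further: negative z-score means lost luminescence so less FERM oligomerization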
Target sequence (Q14289 whole entry, looked up): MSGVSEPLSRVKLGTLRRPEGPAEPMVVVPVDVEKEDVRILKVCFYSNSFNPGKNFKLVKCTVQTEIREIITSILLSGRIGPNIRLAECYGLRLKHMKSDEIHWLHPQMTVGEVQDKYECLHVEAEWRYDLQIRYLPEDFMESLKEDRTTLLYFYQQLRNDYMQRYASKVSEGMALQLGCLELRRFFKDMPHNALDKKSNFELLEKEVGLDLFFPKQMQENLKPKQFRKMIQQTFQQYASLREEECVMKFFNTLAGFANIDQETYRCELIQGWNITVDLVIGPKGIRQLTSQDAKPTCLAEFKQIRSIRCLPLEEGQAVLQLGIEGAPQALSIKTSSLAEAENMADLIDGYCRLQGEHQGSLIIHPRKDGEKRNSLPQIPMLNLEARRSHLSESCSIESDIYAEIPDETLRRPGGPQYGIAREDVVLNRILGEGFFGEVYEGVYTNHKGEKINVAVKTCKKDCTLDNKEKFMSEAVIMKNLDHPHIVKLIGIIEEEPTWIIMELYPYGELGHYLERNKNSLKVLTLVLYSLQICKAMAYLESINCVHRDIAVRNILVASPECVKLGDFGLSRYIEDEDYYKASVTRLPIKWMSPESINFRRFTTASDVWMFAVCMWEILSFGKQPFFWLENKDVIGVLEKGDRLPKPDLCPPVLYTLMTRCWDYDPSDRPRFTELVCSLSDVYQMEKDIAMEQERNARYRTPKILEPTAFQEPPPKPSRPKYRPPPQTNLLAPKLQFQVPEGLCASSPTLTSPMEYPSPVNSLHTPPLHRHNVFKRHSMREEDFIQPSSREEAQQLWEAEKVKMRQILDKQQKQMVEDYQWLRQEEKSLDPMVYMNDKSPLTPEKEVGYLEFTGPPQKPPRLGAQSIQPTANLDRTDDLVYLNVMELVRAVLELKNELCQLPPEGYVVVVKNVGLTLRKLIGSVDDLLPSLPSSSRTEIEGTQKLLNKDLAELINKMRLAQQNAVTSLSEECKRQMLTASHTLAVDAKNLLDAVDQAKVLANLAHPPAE
CYP2C19 inhib: blockers of cytochrome P450 2C19 activity – biochemical, luminescence, ADME assay, primary screen; inhibition, % at 5 µM; actives 21% (n = 96,000); CYP2C19 Supersomes, luciferin-H EGE luminescence, 30 min; P33261;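 active means CYP2C19 inhibition above a set limit at 5 µM in the primary screen, cut at about 50% in these data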;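 further: plate controls were negative control wells for no effect and 2.5 mM tranylcypromine positive control for full effect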
The depositor's hits bear a star; nt = no result given. In the library only some 27% were active in any assay of this set; here they are far more common.

SMILES	CYP2C9 inh	CYP2C19 activ	CYP2C9 activ	Cav3 T inh	PTK2B oligo ant	CYP2C19 inhib
O=S(=O)(c1cccc(Cl)c1)N1CCCC1	-89	0.6	1.9	-2.6	-0.88	44
Cc1ccnc(NC2(C(F)(F)F)N=C(c3ccccc3)NC2=O)c1 (stereo unspecified)	-2	0.9	1	0.098	0.1	10
Cc1cccc(/C=C2\CCC(=C3SCCCS3)C2=O)c1	-9	1	1.1	-0.49	-0.68	4
COC(=O)C1=C(C(=O)OC)SC(=C2C(=S)C(C)(C)N(C(=O)C(C)C)c3ccccc32)S1	95*	0.6	0.1	-0.32	-2.4	40
O=C(COc1cccc(-n2cnnn2)c1)Nc1ccccc1	nt	nt	nt	-0.0041	0.62	nt
C/C(N)=C(/C#N)C(=O)CSc1nc2ccc(C)cc2[nH]1	63*	0.1	0.4	0.36	-0.19	88*
Cc1nc2ccccc2nc1N1CCCCC1	33	0.6	0.7	-0.25	0.26	37
COc1ccc(Br)cc1S(=O)(=O)n1ccnc1C	-142	0	2.4*	0.41	0.43	99*
CCN1C(=O)C(Cc2nc3ccccc3c(=O)n2C)c2ccccc21 (stereo unspecified)	60*	0.4	0.4	0.16	-1.1	57*
COc1cc(C2c3c(n[nH]c3C)C(=O)N2c2ccc(C)cc2)ccc1O (stereo unspecified)	44	0.6	0.6	0.8	-1	38
CCn1c(CNc2ccc(Cl)cc2)nnc1SCC(=O)NCc1ccccc1	55*	0.3	0.4	-3.5	0.65	67*
O=C(c1ccc(Cl)c(F)c1F)N1CCCC1	-1	0.9	1	nt	1.1	14
COc1ccc(-c2nc(-c3ccncc3)no2)cc1OC	60*	0.1	0.4	-5.2	0.08	88*
Cc1cc(C)n(-c2nc(Nc3ccccc3C)nc(-n3nc(C)cc3C)n2)n1	14	1	0.9	-1.5	nt	2
CN1C(=O)c2cccc3c(S(=O)(=O)NCc4ccco4)ccc1c23	79*	0.1	0.2	0.99	0.18	94*
CCC1SC2=NC(C)=C(C(=O)OCCOC)C(/C=C/c3ccccc3OC)N2C1=O (stereo unspecified)	91*	0.2	0.1	-5.8*	0.24	78*
Cc1ccc(N=C(c2cccs2)N2CCOCC2)cc1	16	0.3	0.8	0.033	-0.12	73*
COc1ccc(S(=O)(=O)N2CC(O)CC2C(=O)OCC(=O)Nc2ccc(Cl)cn2)cc1 (stereo unspecified)	-7	0.3	1.1	-0.52	2.4	74*
CCOC(=O)c1c(C)[nH]c(C)c1C(=O)CN1C(=O)NC(CC(C)C)C1=O (stereo unspecified)	14	0.4	0.9	0.42	-0.06	59*
Cc1ccc(C)c(-n2c(SCC(=O)Nc3nonc3C)nnc2-c2ccoc2C)c1	82*	0.6	0.2	-6*	-1.6	36
O=C(CC(=O)N/N=C\c1c(Cl)cccc1Cl)NCc1ccccc1	41	0.1	0.6	-1.5	0.13	86*
CCOC(=O)N1CCC(NC(=O)c2cc(C(=O)Nc3ccc(OC)c(OC)c3)ccc2CO)CC1	64*	0.8	0.4	0.39	1.7	20
CC(C)(C)c1ccc(NC(=S)NCc2cccs2)cc1	-29	0.6	1.3	-1.5	-0.94	36
CC(C)Cn1c(SCC(=O)N2CCCCC2)nc2ccccc2c1=O	nt	nt	nt	-3.2	-0.7	nt
c1ccc(C2=Nn3c(nnc3-c3n[nH]c4c3CCC4)SC2)cc1	11	0.5	0.9	nt	-1.4	50
SMILES	CYP2C9 inh	CYP2C19 activ	CYP2C9 activ	Cav3 T inh	PTK2B oligo ant	CYP2C19 inhib
CC(C)(C)N1C(=O)c2ccc(C(=O)NCc3ccco3)cc2C1=O	47	0.8	0.5	0.32	-0.38	23
O=c1oc2cc(O)ccc2c2ccccc12	-122	0.8	2.2*	0.53	0.78	22
Cc1ccc(OCCn2cc(C#N)c3ccccc32)cc1	nt	nt	nt	0.032	-2.6	nt
Cc1ccc(-c2nn(CCC(=O)NCC3CCCO3)c(=O)c3ccccc23)cc1 (stereo unspecified)	54*	0.7	0.5	-3.2	-0.11	32
Cc1nc(N2CCN(Cc3ccccc3)CC2)[nH]c(=O)c1C	-2	1.1	1	2.6	0.23	-10
C[C@@H]1C=C(C(=O)NCc2ccccc2)O[C@H](OCc2ccc(CO)cc2)C1	nt	nt	nt	0.47	nt	nt
O=C(CSc1ccc(Cl)cc1)Nc1ccc(N2CCN(C(=O)c3ccco3)CC2)cc1	64*	0.6	0.4	0.13	-0.4	45
COCCNC(=O)CCc1nc(-c2ccccc2)no1	-3	1	1	0.45	-1	1
Cc1occc1C(=O)Nc1cccc(/C=C/C(=O)O)c1	nt	nt	nt	-0.43	-0.31	nt
COc1ccc(OC)c(N2C(=O)C(Cl)=C(N3CCCCC3)C2=O)c1	78*	0.3	0.2	-0.68	1.7	66*
Cc1[nH]c2c(C)cccc2c1CCNC(=O)c1ccc2c(c1[N+](=O)[O-])C(=O)c1ccccc1C2=O	77*	0.4	0.2	0.13	-1	61*
O=S(=O)(NCCn1ccc2ccccc21)c1ccccc1	70*	0	0.3	-1.5	nt	100*
O=C(CSc1nnc(CNc2ccc(F)cc2)n1Cc1ccccc1)N1CCOCC1	14	1	0.9	0.021	-0.01	-1
COc1ccc(N2CCN(C(c3cc(OC)ccc3OC)c3nnnn3CC3CCCO3)CC2)cc1 (stereo unspecified)	nt	nt	nt	-0.33	-1.8	nt
O=C(CSCc1cnn(-c2ccccc2)c1-n1cccc1)N1CCN(Cc2ccccc2)CC1	96*	0.1	0	-4.2	-0.3	89*
CC1=C(C(=O)OCC(C)C)C23C(=O)c4ccccc4C2(O1)OC(N)=C3C#N (stereo unspecified)	68*	0.1	0.3	-2.9	1.1	86*
